Experimental data as given in PubChem BioAssay (NCATS).
“And” between values parts separate entries of the source, which are not always exact repeats. Identical values can stand only once. Inconclusive results are not listed. The source made the active and inactive calls. Unless noted, calls follow the shape of the dose curve; as a rule, active = well fitted curve in the direction sought with a large enough effect; inconclusive = small, poorly fitted or top-dose-only effect, or another doubt; inactive = no such curve, though single readings can be large; an effect the other way counts as inactive or inconclusive.

Legend:
[1] = Primary qHTS for inhibitors of La Crosse Virus (LACV) - induced cell death in SH-SY5Y cells (AID 1508616);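 also: top concentration of the series differs between compounds; 0% = infected DMSO wells and 100% = uninfected DMSO wells; higher means more rescue of cells from virus-induced death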
Outline: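 Readout was luminescence from ATPLite 1step added after a 6-day LACV infection (0.01 MOI) of SH-SY5Y cells that had received pin-transferred compound 24 hr after seeding.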

[2] = target: Calcium and integrin-binding protein 1 (Homo sapiens) (UniProt Q99828); assay: Primary qHTS for Identification of Calcium Integrin Binding Protein 1 (CIB1) Competitor (AID 1508620);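 also: GST tagged CIB1 binding a fluorescein labelled alphaIIb integrin peptide tracer; top concentration of the series differs between compounds; % is scaled to controls: 0 for no effect and ±100 for the full control effect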
Outline: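 Fluorescence polarization competition: CIB1-GST (1 uM final) preincubated with compound 15 min at room temperature, then FITC-labeled alphaIIb peptide (100 nM final) added for another 15 min. Polarization read at Ex 480/Em 540.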

[3] = Counterscreen qHTS for small molecule stabilizers of the endoplasmic reticulum resident proteome: GLuc-NoTag assay (AID 1508627); also: potency is read from the fitted curve at half-maximal effect;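 as to activity change, negative = inhibition: SH-SY5Y cells given compound then 100 nM thapsigargin to empty ER calcium; 0% = thapsigargin alone and -100% = DMSO vehicle control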
Outline: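 SH-SY5Y cells stably expressing constitutively secreted GLuc (no SERCaMP tag) were pre-incubated 5 h, treated with compound for 19 h, then 100 nM thapsigargin for 4 h at 37C; medium GLuc read by coelenterazine luminescence.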

[4] = Confirmatory qHTS for small molecule stabilizers of the endoplasmic reticulum resident proteome: Secreted ER Calcium Modulated Protein (SERCaMP) assay (AID 1508628); also: nearly all actives have a fitted effect of over 40% in size; also: potency is read from the fitted curve at half-maximal effect
Outline: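 We seeded SH-SY5Y-GLuc-SERCaMP cells, added compounds (three concentrations in the primary run, eleven up to 76.6 uM in confirmation), incubated 16 h, depleted ER calcium with thapsigargin, and read luciferase 4 h later.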

[5] = Cell Viability qHTS for small molecule stabilizers of the endoplasmic reticulum resident proteome (AID 1508629); conditions: cell viability counter-screen, 100 nM thapsigargin for final 4 h;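 also: human SH-SY5Y neuroblastoma cells carrying the GLuc-SERCaMP reporter; compound exposure about 46 h in total before the viability read; % is scaled to controls: 0 for no effect and ±100 for the full control effect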
[6] = A High-Content qHTS Against Drug Library for the Identification of Small Molecules that Inhibit DYT1 Early Onset Primary Dystonia-Associated Cell Pathology (AID 1645839; calls by dose curve)
Outline: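 Readout: %pathology, the punctate EGFP-TorsinA distribution from imaging, as the primary channel and cell count as the toxicity counterscreen. HEK293 Flp-In cells expressing delE TorsinA were induced with tetracycline and treated with compound for 48 h.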

[7] = target: Cytochrome P450 2D6 (Homo sapiens) (UniProt P10635); assay: Cytochrome P450 family 2 subfamily D member 6 (CYP2D6) small molecule antagonists: luciferase biochemical (cell-free) qHTS assay (AID 1645840; active = well fitted curve in the direction sought with a large enough effect in the repeat runs; an effect the other way counts as inactive or inconclusive; also: nearly all actives have a fitted effect of over 55% in size; also: potency is read from the fitted curve at half-maximal effect; as to activity change, negative = inhibition: % is scaled to controls: 0 for no effect and ±100 for the full control effect)
Outline: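 P450-Glo luminescent screen: recombinant CYP2D6 enzyme–proluciferin substrate mix preincubated with compound 10 min at room temperature, then NADPH regeneration added for 1 h at room temperature. Detection reagent added for 20 min; luciferin light read as relative luminescence units.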

[8] = target: Cytochrome P450 3A4 (Homo sapiens) (UniProt P08684); assay: Cytochrome P450 family 3 subfamily A member 4 (CYP3A4) small molecule antagonists: luciferase qHTS assay (AID 1645841; active = well fitted curve in the direction sought with a large enough effect in the repeat runs; an effect the other way counts as inactive or inconclusive; also: nearly all actives have a fitted effect of over 45% in size)
Outline: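 P450-Glo CYP3A4 enzyme with proluciferin substrate was preincubated with DMSO-dissolved compounds for 10 min at room temperature. NADPH regeneration solution started a 1 h reaction. Detection reagent stopped it, and luminescence was read after 20 min.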

[9] = target: Cytochrome P450 2C9 (Homo sapiens) (UniProt P11712); assay: Cytochrome P450 family 2 subfamily C member 9 (CYP2C9) small molecule antagonists: luciferase biochemical (cell-free) qHTS assay (AID 1645842; active = well fitted curve in the direction sought with a large enough effect in the repeat runs; an effect the other way counts as inactive or inconclusive; also: nearly all actives have a fitted effect of over 55% in size; also: potency is read from the fitted curve at half-maximal effect)
Outline: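 Luminescence, after 20 min with luciferin detection reagent, reflected CYP2C9 turnover during a 1 h NADPH-driven reaction at 37C. Enzyme-substrate mix contained 0.4% bovine serum albumin and was preincubated with compound 10 min at room temperature.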

[10] = Cytotoxicity counterscreen for inhibitors of SARS-CoV-2 cell entry (AID 1645845; calls by dose curve; also: nearly all actives have a fitted effect of over 50% in size)
Outline: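 Expi293F/hACE2 cells seeded overnight; cpd pin-transferred in DMSO, 1 h preincubation, + media, 48 h 37 C 5% CO2; ATPLite 1step luminescence; normalized to cells and no cells.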

[11] = Primary qHTS to identify inhibitors of SARS-CoV-2 cell entry (AID 1645846; calls by dose curve; also: nearly all actives have a fitted effect of over 45% in size; also: potency is read from the fitted curve at half-maximal effect); conditions: activity change, negative = inhibition: at 57.1 µM (top of the series) unless noted
Outline: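 HEK293 cells stably expressing human ACE2, pre-treated 1 h with compound, then infected with MLV particles pseudotyped with Wuhan-Hu-1 spike (C-terminal 19-aa truncation). Luciferase luminescence after 48 h at 37 °C, normalised to spike PP and bald PP.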

[12] = Primary qHTS for inhibitors of nuclear receptor binding SET domain protein 2 (NSD2) in an isogenic RCH-ACV NSD2 p.E1099K mutant (9B) (AID 1645876); also: nearly all actives have a fitted effect of over 70% in size; also: potency is read from the fitted curve at half-maximal effect
[13] = Primary qHTS for small molecule stabilizers of the endoplasmic reticulum resident proteome: Secreted ER Calcium Modulated Protein (SERCaMP) assay (AID 1508630); also: % is scaled to controls: 0 for no effect and ±100 for the full control effect
Outline: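 GLuc-SERCaMP-expressing SH-SY5Y cells, pretreated 16 h with compound, are challenged with thapsigargin to empty ER calcium stores; after 4 h, coelenterazine is added directly to the medium and luminescence is imaged.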

Sequence of Calcium and integrin-binding protein 1 (Homo sapiens) (Q99828 whole entry, looked up): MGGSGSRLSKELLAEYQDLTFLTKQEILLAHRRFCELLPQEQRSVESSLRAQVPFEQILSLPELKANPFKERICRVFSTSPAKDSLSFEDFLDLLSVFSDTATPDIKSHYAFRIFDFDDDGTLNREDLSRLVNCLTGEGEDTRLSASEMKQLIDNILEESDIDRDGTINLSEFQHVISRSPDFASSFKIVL
Sequence of Cytochrome P450 3A4 (Homo sapiens) (P08684 whole entry, looked up): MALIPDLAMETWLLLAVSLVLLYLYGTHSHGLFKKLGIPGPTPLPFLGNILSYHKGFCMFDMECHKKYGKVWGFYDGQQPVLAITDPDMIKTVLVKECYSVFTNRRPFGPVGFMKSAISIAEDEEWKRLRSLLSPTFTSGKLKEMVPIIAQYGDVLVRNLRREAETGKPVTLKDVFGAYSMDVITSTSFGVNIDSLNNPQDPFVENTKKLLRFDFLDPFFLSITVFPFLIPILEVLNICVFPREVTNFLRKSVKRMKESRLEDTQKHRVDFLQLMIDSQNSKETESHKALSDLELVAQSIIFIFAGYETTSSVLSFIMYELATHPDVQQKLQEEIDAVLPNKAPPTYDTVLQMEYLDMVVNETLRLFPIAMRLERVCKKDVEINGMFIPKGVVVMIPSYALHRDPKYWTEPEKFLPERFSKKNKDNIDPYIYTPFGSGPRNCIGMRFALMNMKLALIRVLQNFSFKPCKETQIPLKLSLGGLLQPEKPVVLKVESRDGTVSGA
Sequence of Cytochrome P450 2C9 (Homo sapiens) (P11712 whole entry, looked up): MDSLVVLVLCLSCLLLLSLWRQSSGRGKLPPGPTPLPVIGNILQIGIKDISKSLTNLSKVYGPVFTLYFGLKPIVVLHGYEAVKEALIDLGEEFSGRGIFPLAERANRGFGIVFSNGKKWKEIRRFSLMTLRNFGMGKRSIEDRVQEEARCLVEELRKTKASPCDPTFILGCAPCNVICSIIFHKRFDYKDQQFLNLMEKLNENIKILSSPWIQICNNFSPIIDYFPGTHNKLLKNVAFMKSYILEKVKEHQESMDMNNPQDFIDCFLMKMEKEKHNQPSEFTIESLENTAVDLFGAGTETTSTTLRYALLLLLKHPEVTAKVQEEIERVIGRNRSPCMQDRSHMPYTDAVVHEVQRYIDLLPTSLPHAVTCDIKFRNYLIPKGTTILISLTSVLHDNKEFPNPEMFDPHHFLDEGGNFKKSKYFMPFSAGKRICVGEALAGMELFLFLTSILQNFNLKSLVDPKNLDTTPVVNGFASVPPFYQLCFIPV
Sequence of Cytochrome P450 2D6 (Homo sapiens) (P10635 whole entry, looked up): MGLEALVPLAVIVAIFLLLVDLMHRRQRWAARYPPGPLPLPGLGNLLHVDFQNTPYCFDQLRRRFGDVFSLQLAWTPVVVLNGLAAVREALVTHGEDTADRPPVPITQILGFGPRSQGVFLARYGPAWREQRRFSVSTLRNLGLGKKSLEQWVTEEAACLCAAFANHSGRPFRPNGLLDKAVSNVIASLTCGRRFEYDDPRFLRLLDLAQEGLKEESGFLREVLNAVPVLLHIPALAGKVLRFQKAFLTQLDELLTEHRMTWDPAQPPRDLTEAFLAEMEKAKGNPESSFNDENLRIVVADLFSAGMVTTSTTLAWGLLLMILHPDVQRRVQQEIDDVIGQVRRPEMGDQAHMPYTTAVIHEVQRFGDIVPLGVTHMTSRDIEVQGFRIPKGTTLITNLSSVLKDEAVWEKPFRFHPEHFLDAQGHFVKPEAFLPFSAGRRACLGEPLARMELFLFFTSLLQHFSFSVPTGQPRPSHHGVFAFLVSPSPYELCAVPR

NC(=O)OCCCc1ccccc1
inactive: outcome [1] | Potency [2] | Potency [3] | Potency [4] | max response [5] 1.15% | outcome [6] | Potency [7] | Potency [8] | Potency [9] | Potency [10] | Potency [11] | Potency [12]

COc1ccc2[nH]cc(CCN(C(C)C)C(C)C)c2c1
inactive: outcome [1] | Potency [2] | outcome [13] | outcome [6]
active: Potency [7] 3.25 µM

C#C[C@]1(O)CC[C@H]2[C@@H]3CCC4=CC(=O)CCC4=C3C=C[C@@]21CC
inactive: outcome [1] | Potency [2] | outcome [13] | outcome [6] | Potency [9] | Potency [10] | Potency [12]
active: Potency [7] 0.977 µM

CN1C2CCC(C)(C)C1CC(OC(=O)C(O)(c1cccs1)c1cccs1)C2 (configuration not stated)
inactive: outcome [1] | Potency [2] | Potency [3] | max response [5] -12.1% | Potency [9] | Potency [10]
active: Potency [7] 13.8 µM

C[C@H]1C(=O)O[C@@H]2CCN3CC=C(COC(=O)[C@](C)(O)[C@]1(C)O)[C@H]23
inactive: outcome [1] | Potency [2] | outcome [13] | outcome [6] | Potency [7]

CN1[C@@H]2CC[C@H]1CC(OC(=O)c1cc(Cl)cc(Cl)c1)C2 (some centres not stated)
active: Potency [7] 0.0436 µM
inactive: outcome [1] | Potency [2] | Potency [3] | Potency [4] | max response [5] -1.72% | Potency [9] | Potency [12]

N#Cc1nn(-c2c(Cl)cc(C(F)(F)F)cc2Cl)c(N)c1S(=O)C(F)(F)F (configuration not stated)
inactive: outcome [1] | Potency [2] | outcome [13] | outcome [6]
active: Potency [7] 3.89 µM | Potency [9] 3.89 µM

CCCCCCCCC(=O)NCc1ccc(O)c(OC)c1
inactive: outcome [1] | Potency [2] | outcome [13] | outcome [6] | Potency [10] | Potency [12]
active: Potency [7] 13.8 µM | Potency [9] 0.692 µM
4.35%: activity change, negative = inhibition [11]

C[C@H]1CNCCc2ccc(Cl)cc21
inactive: outcome [1] | Potency [2] | outcome [13] | outcome [6] | Potency [8] | Potency [9] | Potency [12]
active: Potency [7] 1.95 µM

OC(c1ccccc1)(c1ccccc1)C1CCNCC1
active: Potency [4] 15.8 µM
inactive: outcome [1] | Potency [2] | Potency [3] | max response [5] -6.14% | outcome [6] | Potency [9] | Potency [12]

O=C(O)Cc1ccccc1
inactive: outcome [1] | Potency [2] | outcome [13] | outcome [6] | Potency [9] | Potency [11] | Potency [12]
active: Potency [7] 15.5 µM

CC(C)(C)OC(=O)c1ncn2c1[C@@H]1CCCN1C(=O)c1c(Br)cccc1-2
inactive: outcome [1] | Potency [2] | outcome [13] | outcome [6] | Potency [7]
active: Potency [9] 4.36 µM

CN(C)CCc1c[nH]c2ccccc12
active: Potency [7] 62.8 µM
inactive: outcome [1] | Potency [2] | outcome [13] | outcome [6] | Potency [8] | Potency [12]

C[C@@H]1C[C@@H]([C@H](O)CC2CC(=O)NC(=O)C2)C(=O)[C@@H](C)C1
inactive: outcome [1] | Potency [2]
active: Potency [3] 1.58 µM and 1.12 µM | Potency [4] 0.224 µM | Potency [11] 2.51 µM | Potency [12] 211 nM and 296 nM

NC1(c2ccccc2)CCCCC1
active: Potency [4] 56.2 µM | Potency [7] 28 µM | Potency [12] 17.1 µM
inactive: outcome [1] | Potency [2] | Potency [3] | outcome [6] | Potency [9]

O=C(N[C@@H]1N=C(c2ccccc2F)c2cccc3c2N(CC3)C1=O)c1cc2ccccc2[nH]1
inactive: outcome [1] | Potency [2]

C1CN2CCC1CC2
inactive: outcome [1] | Potency [2] | outcome [13] | outcome [6] | Potency [7] | Potency [9] | Potency [12]

Oc1c(Br)cc(Br)cc1Br
inactive: outcome [1] | Potency [2] | outcome [13] | outcome [6] | Potency [7] | Potency [12]

COc1cc(C[C@@H](C)N)c(OC)cc1C
inactive: outcome [1] | Potency [2] | outcome [13] | outcome [6] | Potency [9] | Potency [12]

CC[C@H]1C[C@H]2[C@@H]3CCC4=CC(=O)CC[C@@H]4[C@H]3CC[C@]2(C)[C@H]1O
inactive: outcome [1] | Potency [2] | outcome [13] | outcome [6] | Potency [7] | Potency [11]

CN(C)C(=O)Oc1cc(OC(=O)N(C)C)cc(C(O)CNC(C)(C)C)c1 (configuration not stated)
inactive: outcome [1] | Potency [2] | outcome [13] | outcome [6] | Potency [10] | Potency [11] | Potency [12]

COc1cc(CC#N)cc(OC)c1OC
inactive: outcome [1] | Potency [2] | outcome [13] | outcome [6] | Potency [7] | Potency [12]

NCc1cccnc1
inactive: outcome [1] | Potency [2] | outcome [13] | outcome [6] | Potency [7] | Potency [9] | Potency [12]

ClC1=C(Cl)C2(Cl)C(CBr)CC1(Cl)C2(Cl)Cl (configuration not stated)
inactive: outcome [1] | Potency [2] | outcome [13] | outcome [6] | Potency [7] | Potency [9] | Potency [12]

C#C[C@]1(O)C=C[C@H]2[C@@H]3CCC4=CC(=O)CC[C@@H]4[C@H]3CC[C@@]21CC
inactive: outcome [1] | Potency [2] | outcome [13] | outcome [6] | Potency [10]
-10.9%: activity change, negative = inhibition [11]
active: Potency [9] 2.75 µM
